# Assay results: PubChem BioAssay AID2158 (National Center for Advancing Translational Sciences (NCATS), 2009)
# Results filed as inconclusive are left out. Unmarked numbers belong to inactive results. Activity calls are given as the source filed them. The call rests on the fitted dose curve; in most records, active means well fitted inhibition curve with a large enough effect; inconclusive means small, poorly fitted or top-dose-only effect; inactive means no such curve, though single readings can be large or run the other way.
# Target: Cruzipain (Trypanosoma cruzi) (UniProt P25779)
# Assay: Confirmation qHTS Assay for Inhibitors of Cruzain; further: nearly all actives have a fitted effect of over 40% in size;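 on activity change, negative = inhibition: plate controls were uninhibited enzyme control for no effect and buffer wells lacking enzyme for full effect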
# Conditions: purified cruzain, Z-FR-AMC fluorescence, 0.01% Triton
# How it was run: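 Reaction progress from the 60 s rise in AMC fluorescence (ex 360, em 450 nm) after adding 2 uM Z-FR-AMC. Before this, 1.5 nM cruzain sat 15 min at room temperature with compound in pH 5.5 acetate buffer with 5 mM DTT and 0.01% Triton X-100.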
# Potency means the concentration at half of the fitted maximal effect.
# Cruzipain (Trypanosoma cruzi), sequence (P25779 123-467 limits assumed): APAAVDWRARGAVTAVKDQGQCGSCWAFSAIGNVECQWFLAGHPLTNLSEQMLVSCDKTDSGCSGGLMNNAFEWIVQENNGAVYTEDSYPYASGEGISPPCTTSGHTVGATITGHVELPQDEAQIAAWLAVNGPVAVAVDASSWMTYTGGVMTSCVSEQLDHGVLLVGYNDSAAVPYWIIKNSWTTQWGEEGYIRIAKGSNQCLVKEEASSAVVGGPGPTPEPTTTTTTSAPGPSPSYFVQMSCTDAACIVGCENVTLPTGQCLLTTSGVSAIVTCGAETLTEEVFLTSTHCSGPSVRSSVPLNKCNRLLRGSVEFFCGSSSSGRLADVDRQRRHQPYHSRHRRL
Structure (SMILES),"activity change, negative = inhibition [%]",Potency
O=c1cc(-c2ccccc2F)nc(-c2ccccc2F)o1,-25.6,
Cc1cc(=O)oc2cc(OCC(=O)N3CCOCC3)ccc12,,8.91 µM (active)
CCCCNC(=O)c1ccc2nc(-c3cccs3)c(-c3cccs3)nc2c1,-3.05,
COc1cc(NC(=O)C(OC(=O)CNC(=O)c2ccccc2)c2ccccc2)cc(OC)c1 (stereo not given),,25.1 µM (active)
O=C(CNC(=O)c1ccccc1)OCC(=O)c1cccc2ccccc12,-21.8,
c1ccc2cc3c(NCCN4CCOCC4)ccnc3cc2c1,-21.6,
N#Cc1nc(N2CCCC2)nc(N(c2ccccc2)c2ccccc2)n1,,1 µM (active)
Cc1ccc(C)c(-c2csc(-c3c(N)c(C(=O)c4ccc5c(c4)OCO5)n4ccccc34)n2)c1,-1.82,
O=C(CNC(=O)c1ccccc1)OCC(=O)c1ccccc1,,15.8 µM (active)
O=C(Nc1nc(-c2ccc(S(=O)(=O)N3CCCCCC3)cc2)cs1)c1cccs1,-3.12,
C=Cn1ccnc1P(=S)(c1ccc2c(c1)c1ccccc1n2CC)c1nccn1C=C,-8.46,
O=C(Cn1cc(CNC(=O)c2ccccc2)nn1)Nc1cc(C(F)(F)F)ccc1Cl,2.48,
O=C(CNC(=O)c1ccccc1)N[C@H](C(=O)Nc1cc(C(F)(F)F)ccc1Cl)c1ccccc1,-13.5,
O=C(NNC(=O)c1cc2ccccc2[nH]1)OCc1ccccc1,2.31,
N#Cc1nc(Nc2cccc([N+](=O)[O-])c2)nc(NC2CCCC2)n1,,0.0631 µM (active)
